# Measured values published in ChEMBL document CHEMBL1961873, “Compounds: GSK PKIS; Assays: Nanosyn kinase panel” (2012).
# Molecular target: Protein kinase C eta type (Homo sapiens) (UniProt P24723)
# Conditions: at 1 µM
# 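Also: value is the mean inhibition, from GSK PKIS.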
# Protein kinase C eta type (Homo sapiens), sequence (P24723 whole entry): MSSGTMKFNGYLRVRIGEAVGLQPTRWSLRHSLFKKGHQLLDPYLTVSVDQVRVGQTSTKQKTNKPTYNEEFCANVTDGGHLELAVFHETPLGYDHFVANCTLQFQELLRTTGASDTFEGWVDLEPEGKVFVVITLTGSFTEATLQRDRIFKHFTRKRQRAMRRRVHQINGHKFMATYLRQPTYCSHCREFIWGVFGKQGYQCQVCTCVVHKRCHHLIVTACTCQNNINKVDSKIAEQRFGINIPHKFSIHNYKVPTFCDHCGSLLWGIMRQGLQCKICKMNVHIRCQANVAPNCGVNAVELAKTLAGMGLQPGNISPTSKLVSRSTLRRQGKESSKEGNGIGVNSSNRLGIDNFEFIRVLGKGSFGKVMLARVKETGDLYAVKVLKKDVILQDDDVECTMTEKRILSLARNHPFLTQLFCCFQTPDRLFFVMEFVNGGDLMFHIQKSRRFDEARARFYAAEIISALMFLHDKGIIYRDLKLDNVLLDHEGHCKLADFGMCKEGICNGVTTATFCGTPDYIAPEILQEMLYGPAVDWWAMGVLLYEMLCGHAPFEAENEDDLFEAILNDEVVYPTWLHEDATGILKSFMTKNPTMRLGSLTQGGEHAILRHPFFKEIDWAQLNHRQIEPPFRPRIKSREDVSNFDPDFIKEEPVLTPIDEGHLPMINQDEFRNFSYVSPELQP
row,SMILES,inhibition [%]
1,CN(C)CCCn1c(-c2nonc2N)nc2cnccc21,10
2,CN(c1ccc(NC(=O)Nc2ccc(OC(F)(F)F)cc2)cc1)c1ccnc(Nc2cccc(S(N)(=O)=O)c2)n1,-0.51
3,O=C(Nc1ccc(Oc2ccc3[nH]c(NC(=O)c4ccco4)nc3c2)cc1)Nc1cc(C(F)(F)F)ccc1F,-0.71
4,c1ccc(Cc2nc3ccc(Nc4ncnc5ccccc45)cc3[nH]2)cc1,2.75
5,C[C@@H](Oc1cc(-n2cnc3ccc(OCC4CCN(C)CC4)cc32)sc1C(N)=O)c1ccccc1C(F)(F)F,5.16
6,Nc1nccc(-c2c(-c3ccc(F)cc3)nn3cc(C(F)(F)F)ccc23)n1,1.15
7,NC(=O)c1cccc(Nc2nccc(Nc3cccc(F)c3)n2)c1,2.62
8,Nc1nccc(C#Cc2cncnc2Nc2ccc(OCc3cccc(F)c3)c(Cl)c2)n1,-0.12
9,NC(=O)c1sc(-n2cnc3ccccc32)cc1OCc1ccccc1Br,2.7
10,CN(C)c1cc2c(Nc3ccc4c(cnn4Cc4ccccc4)c3)ncnc2cn1,1.17
11,NS(=O)(=O)c1ccc(-c2cc3ccncc3cc2OCc2ccccc2)cc1,3.62
12,Nc1ccc(C#Cc2cncnc2Nc2ccc(OCc3cccc(F)c3)c(Cl)c2)cc1,2.72
13,FC(F)(F)c1ccc(-c2nn3ncccc3c2-c2ccnc(Nc3ccc4c(c3)OCCO4)n2)cc1,6.69
14,Cc1cc(-c2ccccn2)cc(C)c1/C=C/c1cncc(-c2nn[nH]n2)c1,5.16
15,CCn1c(-c2nonc2N)nc2c(C#CC(C)(C)O)nc(OCCNC)cc21,95.4
16,Oc1cccc(-c2nc(-c3ccccc3)[nH]c2-c2ccncc2)c1,9.76
17,C[C@@H](Oc1cc(-n2cnc3ccc(OC[C@@H](O)CO)cc32)sc1C(N)=O)c1ccccc1Cl,0.23

row,SMILES,inhibition [%]
1,OCc1ccc(-c2nc(-c3ccccn3)c(-c3ccc4c(c3)OCO4)[nH]2)cc1,1.71
2,Cc1ccc(NC(=O)CC2CC2)cc1-c1ccc(C(=O)NCC2CC2)cc1,4.84
3,COc1ccc(-c2nn3ncccc3c2-c2ccnc(Nc3cccc(C(F)(F)F)c3)n2)cc1,0.72
4,Cc1ccc2c(c1)/C(=N/Nc1ccc(S(N)(=O)=O)cc1)C(=O)N2,-1.47
5,COc1cc(/C=N/Nc2ncnc3c2cnn3C(C)C)ccc1O,3.21
6,NS(=O)(=O)c1ccc(NC=C2C(=O)Nc3ccc4ncsc4c32)cc1,4.18
7,COc1cc(Nc2nccc(-c3cnn4ncccc34)n2)cc(OC)c1,3.86
8,CCS(=O)(=O)c1ccc(OC)c(Nc2nccc(N(C)c3ccc4c(C)n[nH]c4c3)n2)c1,6.38
9,Cc1ccc(Nc2ccnc(Nc3cccc(C(N)=O)c3)n2)cc1O,4.32
10,CS(=O)(=O)Nc1cccc(-c2ccc3c(NC(=O)C4CC4)n[nH]c3c2)c1,3.34
11,NS(=O)(=O)c1ccc(Nc2cc(-c3cccc(O)c3)n[nH]2)cc1,2.17
12,COC(=O)c1cncc(/C=C/c2c(C)cc(O)cc2C)c1,5.34
13,COc1cc2ncnc(Nc3ccc(C)c(O)c3)c2cc1OC,0.65
14,COC(=O)Nc1nc2cc(Oc3ccc(NC(=O)Nc4cccc(Br)c4)cc3)ccc2[nH]1,4.28
15,[O-][S+]1CCN(Cc2ccc(-c3ccc4ncnc(Nc5ccc(OCc6ccccc6)c(Cl)c5)c4c3)o2)CC1,2.18
16,COc1cc2ncn(-c3cc(OCc4ccccc4S(C)(=O)=O)c(C#N)s3)c2cc1OC,-1.63
